Data taken from PubChem BioAssay (EPA / NIEHS).
Inconclusive results are not listed. Active and inactive are the calls of the source. The calls were made as follows: active = hit-call score of the fitted dose curve at least 0.9, where 1 is the maximum; inconclusive = response in the unintended direction; inactive = score below 0.9.

Assay: Tanguay_ZF_120hpf_PE_legacy: (Legacy) Oregon State University Tanguay Lab 120 Hour Post-fertilization zebrafish Assay for Pericardial Edema (AID 2283640);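 as to AC50: potency for increased incidence of pericardial edema versus DMSO baseline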
Procedure: Tanguay_ZF_120hpf_legacy is a whole embryo, multiplexed endpoint assay using zebrafish larvae exposed for 120 hours post fertilization on a 96-well plate.Tanguay_ZF_120hpf_PE_legacy is one of one assay component(s) measured or calculated from the Tanguay_ZF_120hpf_legacy assay. It is designed to make measurements of zebrafish development as detected with brightfield microscopy of developing zebrafish embryos.Data from the assay component Tanguay_ZF_120hpf_PE_legacy was analyzed into 1 assay endpoints. This assay endpoint, Tanguay_ZF_120hpf_PE_legacy, was analyzed in the positive analysis fitting direction relative to DMSO as the negative control and baseline of activity. Using a type of morphology reporter, gain-of-signal activity can be used to understand changes in developmentals as they relate to the whole embryo. To generalize the intended target to other relatable targets, this assay endpoint is annotated to the zebrafish development intended target family, where the subfamily is embryonic morphogenesis.
Zebrafish husbandry: Tropical 5D wild-type adult zebrafish were housed in at an approximate density of 1000 per 100 gallon tank at the Sinnhuber Aquatic Research Laboratory, Oregon State University, Corvallis, OR. Each tank was kept at standard laboratory conditions of 28C on a 14-h light/10-h dark photoperiod in fish water consisting of reverse osmosis water supplemented with a commercially available salt (Instant Ocean). Spawning funnels were placed into the tanks the night prior, and embryos were collected and staged. […] Ten microliters of each row of dilution plate 2 was added to 2 exposure plates. The final DMSO concentration used was 0.64% (vol/vol). Thirty-two embryos were also exposed to 5uM trimethyltin chloride (positive control). Plates were sealed to prevent evaporation and foil covered to reduce light exposure and kept in a 28C incubator. Embryos were statically exposed until 120 hpf. At 24 hpf, embryos were assessed for photomotor response using a custom photomotor response analysis tool (PRAT) and for developmental toxicity endpoints (MO24: mortality at 24 hpf, DP: developmental progression, SM: spontaneous movement, and NC: notochord distortion). At 120 hpf, locomotor activity was measured using Viewpoint Zebralab and assessed for 18 endpoints. Zebrafish acquisition and analysis program (ZAAP), a custom program designed to inventory, acquire, and manage zebrafish data, was used to collect developmental endpoints as either present or absent (i.e., binary responses were recorded). If mortality occurred for an embryo (at either 24 or 120 hpf), the non-mortality endpoints were not measured.

Q: With `NC(=O)N1c2ccccc2C=Cc2ccccc21` as the compound, how does the outcome read?
A: Its outcome is “inactive”.

Q: Which outcome does the source give for `Cc1nccn1-c1ccc(Sc2cccc(C3(C(N)=O)CCOCC3)c2)cc1` here?
A: The outcome was “inactive”.

Q: With `Cn1c(=O)c2[nH]cnc2n(C)c1=O` as the compound, how does the outcome read?
A: The outcome was “inactive”.

Q: For `C=CCc1cc(S(=O)(=O)c2ccc(O)c(CC=C)c2)ccc1O`, which outcome is on record?
A: The outcome was “inactive”.

Q: For `Cc1ccc(S(=O)(=O)NC(=O)NN2CCCCCC2)cc1`, which outcome is on record?
A: The outcome was “inactive”.

Q: Which outcome does the source give for `c1ccc2ncccc2c1` here?
A: Its outcome is “inactive”.

Q: Which outcome does the source give for `OC(CCl)CCl` here?
A: Its outcome is “inactive”.

Q: For `O=S1(=O)CCCO1`, which outcome is on record?
A: The outcome was “inactive”.

Q: With `C[C@]12C=CC(=O)C=C1CC[C@H]1[C@@H]3C[C@@H](O)[C@](O)(C(=O)CO)[C@@]3(C)C[C@H](O)[C@@]12F` as the compound, how does the outcome read?
A: The outcome was “inactive”.

Q: Which outcome does the source give for `Nc1ccn([C@@H]2O[C@H](CO)[C@@H](O)[C@@H]2O)c(=O)n1` here?
A: Its outcome is “inactive”.

Q: Which outcome does the source give for `COS(C)(=O)=O` here?
A: The outcome was “inactive”.

Q: With `O=S(=O)(O)c1ccc(N=Nc2c(O)ccc3cc(S(=O)(=O)O)ccc23)cc1` as the compound, how does the outcome read?
A: The outcome was “inactive”.

Q: Which outcome does the source give for `CCOc1ccc2[nH]cc(C(=O)NCc3ccccc3)c(=O)c2n1` here?
A: The outcome was “inactive”.

Q: With `CC(=O)c1ccccc1` as the compound, how does the outcome read?
A: The outcome was “inactive”.

Q: For `COCc1nnc(-c2ccc[n+]([O-])c2)n1-c1c(Cl)c(Cl)cc2[nH]c(=O)c(=O)[nH]c12`, which outcome is on record?
A: Its outcome is “inactive”.

Q: Which outcome does the source give for `NC(=O)NN=Cc1ccc([N+](=O)[O-])o1` here?
A: Its outcome is “inactive”.

Q: Which outcome does the source give for `CC(C)c1nnc2ccc(-c3ocnc3-c3cc(F)ccc3F)cn12` here?
A: The outcome was “inactive”.

Q: With `O=C(O)c1cccc(C[C@@H]2COc3ccc(OCc4nc5cc(F)ccc5s4)cc3[C@@H]2O)c1` as the compound, how does the AC50 read?
A: The AC50 was 0.953 µM (active).

Q: With `CCCCCCCCCCCCCCCCOS(=O)(=O)O` as the compound, how does the outcome read?
A: The outcome was “inactive”.

Q: For `CCCCCCCCCC`, which outcome is on record?
A: The outcome was “inactive”.

Q: For `O=C(O)[C@H](O)[C@@H](O)C(=O)O`, which outcome is on record?
A: Its outcome is “inactive”.

Q: For `O=C(O)c1ccc2c(c1)nc(C(=O)NC1CCN(C3CC3)CC1)n2Cc1cc(-c2ccc(Cl)s2)on1`, which outcome is on record?
A: Its outcome is “inactive”.

Q: Which outcome does the source give for `CCCC(CCC)C(=O)O` here?
A: The outcome was “inactive”.

Q: Which outcome does the source give for `OCCNCCO` here?
A: The outcome was “inactive”.

Q: Which outcome does the source give for `OCc1ccccc1` here?
A: The outcome was “inactive”.

Q: Which outcome does the source give for `CCCCN1C(=O)[C@@H]([C@H](O)C2CCCCC2)NC(=O)C12CCN(Cc1ccc(Oc3ccc(C(=O)O)cc3)cc1)CC2` here?
A: The outcome was “inactive”.

Q: Which outcome does the source give for `O=C(NO)C1(NS(=O)(=O)c2ccc(Oc3ccc(F)cc3)cc2)CCOCC1` here?
A: Its outcome is “inactive”.

Q: For `NNC(=O)c1ccncc1`, which outcome is on record?
A: The outcome was “inactive”.

Q: Which outcome does the source give for `CC1(C)C(=O)N(Cl)C(=O)N1Cl` here?
A: Its outcome is “inactive”.

Q: For `Cn1cc[nH]c1=S`, which outcome is on record?
A: The outcome was “inactive”.

Q: For `c1ccc2cc3ccccc3cc2c1`, which outcome is on record?
A: The outcome was “inactive”.

Q: With `O=c1[nH]cnc2c1ncn2[C@H]1CC[C@@H](CO)O1` as the compound, how does the outcome read?
A: The outcome was “inactive”.

Q: Which AC50 does the source give for `CCN(CC)C(=S)SSC(=S)N(CC)CC` here?
A: Its AC50 is 1.22 µM (active).

Q: For `CCCCCOC(C)=O`, which outcome is on record?
A: The outcome was “inactive”.

Q: For `COc1cc(C(C)C)c2c(c1)S(=O)(=O)N(COc1cc(=O)n3cccc(OCCN4CCCCC4)c3n1)C2=O`, which AC50 is on record?
A: The AC50 was 20 µM (active).

Q: Which outcome does the source give for `CCc1ccc(O)c(C(C)(C)C)c1` here?
A: The outcome was “inactive”.

Q: For `OC[C@H]1O[C@@H]2O[C@H]3[C@H](O)[C@@H](O)[C@@H](O[C@H]4[C@H](O)[C@@H](O)[C@@H](O[C@H]5[C@H](O)[C@@H](O)[C@@H](O[C@H]6[C@H](O)[C@@H](O)[C@@H](O[C@H]7[C@H](O)[C@@H](O)[C@@H](O[C@H]1[C@H](O)[C@H]2O)O[C@@H]7CO)O[C@@H]6CO)O[C@@H]5CO)O[C@@H]4CO)O[C@@H]3CO`, which outcome is on record?
A: The outcome was “inactive”.

Q: With `CCCCCCCC1CCC(=O)O1` (stereo not given) as the compound, how does the outcome read?
A: Its outcome is “inactive”.

Q: Which outcome does the source give for `OC(Cn1cncn1)(Cn1cncn1)c1ccc(F)cc1F` here?
A: Its outcome is “inactive”.

Q: Which outcome does the source give for `OCC(CO)(CO)CO` here?
A: The outcome was “inactive”.
